Hits are enriched below; roughly 5.7% of the tested compounds scored in any of these assays.
PI4K2A inh = qHTS for small molecular inhibitors of PI4K2A; Phosphatidylinositol 4-kinase type 2-alpha (Homo sapiens), Q9BTU6; purified PI4K2A, ADP-Glo luminescence, 1 h; hits give low values; activity change, negative = inhibition, % at 76.9 µM; hit rate 0.13% among 420,000; AID 1346378, 2018; in the data active = activity change below about -50%; inconclusive = mostly about -30% to -49%;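 note: -100% = wells without enzyme as full effect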
Target sequence (Q9BTU6 whole entry, looked up): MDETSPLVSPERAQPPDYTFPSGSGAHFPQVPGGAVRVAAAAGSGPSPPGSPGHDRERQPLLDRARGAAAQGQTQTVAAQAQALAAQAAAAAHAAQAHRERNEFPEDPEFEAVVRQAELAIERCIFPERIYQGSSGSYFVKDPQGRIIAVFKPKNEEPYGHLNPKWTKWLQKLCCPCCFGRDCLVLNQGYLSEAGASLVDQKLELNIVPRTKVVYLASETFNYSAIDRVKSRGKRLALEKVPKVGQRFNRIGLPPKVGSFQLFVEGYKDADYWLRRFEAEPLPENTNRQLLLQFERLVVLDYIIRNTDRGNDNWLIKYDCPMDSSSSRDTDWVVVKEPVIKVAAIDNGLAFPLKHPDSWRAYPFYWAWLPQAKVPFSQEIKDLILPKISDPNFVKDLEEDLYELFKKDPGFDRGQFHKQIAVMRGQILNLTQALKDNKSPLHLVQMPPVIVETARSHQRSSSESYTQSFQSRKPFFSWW
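PI4K2A activity was measured by ADP-Glo luminescence: enzyme (4 ug/mL stock) and phosphatidylinositol (1.2 mM stock) in Tris pH 7.5/MgCl2/EGTA/Triton X-100 buffer were reacted with ATP (300 microM stock) for one hour at ambient temperature.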
KB-3-1 tox = qHTS assay for MDR1-selective chemotherapeutics: Primary screen using the parental adenocarcinoma cell KB-3-1; KB-3-1 viability, CellTiter-Glo ATP luminescence, 72 h; Potency, µM (highest dose often 46.1 µM), hits mostly cytotoxic; hit rate 1.4% among 400,000; AID 1347075, 2019; note: potency is the fitted concentration of half-maximal effect; nearly all actives have a fitted effect of over 60% in size
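Screening of KB-3-1 cells (DMEM, 10% FBS, phenol-red free) ran from lowest to highest compound concentration; after 72 h at 37 °C viability was read luminescently and curves fitted.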
A549 viability = Nrf2 qHTS screen for inhibitors: counterscreen for cytotoxicity; Potency, µM (doses to about 46 µM), for the others: at the top dose activity change, negative = cytotoxicity, actives largely listed as inhibitors; hit rate 0.16% among 390,000; A549 ARE-Fluc cells, CellTiter-Fluor viability, 18-24 h; note: potency is the fitted concentration of half-maximal effect
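Cytotoxicity counterscreen: CellTiter-Fluor fluorescence was measured in A549 ARE_Fluc cells after 18-24 h of compound exposure in a concentration series. The subsequent BugLite luminescent read reports ARE-luciferase activity.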
Nrf2 block = Nrf2 qHTS screen for inhibitors; A549 ARE-Fluc reporter, luciferase luminescence, 18-24 h; Potency, µM (titrated, usually from 46 µM), without a hit: at the highest dose activity change, negative = inhibition, usual class: inhibitors; hit rate 2.1% among 360,000; note: potency is the fitted concentration of half-maximal effect; nearly all actives have a fitted effect of over 60% in size
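Quantitative HTS in A549 cells stably bearing an antioxidant response element-firefly luciferase construct. Inhibition of Nrf2-driven transcription was scored by luminescence after 18-24 h of compound exposure at 37 °C.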
KB-V1 MDR tox = qHTS assay for MDR1-selective chemotherapeutics: Primary screen using the drug-selected MDR subline cells KB-V1 | AID 1347076, 2019 | hit rate 3.4% among 400,000 | KB-V1 MDR cells viability, CellTiter-Glo, 72 h | Potency, µM (titrated, usually from 46.1 µM), most hits filed as cytotoxic; note: potency is the fitted concentration of half-maximal effect; nearly all actives have a fitted effect of over 60% in size
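Compound-treated KB-V1 multidrug-resistant cells, 72 h, 37 degrees C; viability by CellTiter-Glo. Fitted qHTS curves give the values.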
Giardia killer = Small Molecules that selectively kill Giardia lamblia: qHTS | Giardia lamblia trophozoite viability | activity change, % at 7.66 µM, hits read low | hit rate 0.15% among 340,000 | AID 540267, 2011; in the data active = activity change below about -80%; inconclusive = between about -30% and that limit;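 note: parasites exposed to compound for two days anaerobically before the ATP read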
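ATP-content bioluminescence gauges trophozoite survival. Cells (100/well) receive compound and incubate anaerobically for 48 hrs at 37 deg C; detection reagent follows for 15-30 min at room temperature.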
Starred values were filed as active, the others as inactive; i = inactive; ? = inconclusive; · = not tested or not shown; ! = not active in a repeat. Unless noted, calls come from the whole dose curve; as a rule, active = well fitted curve in the direction sought with a large enough effect; inconclusive = small, poorly fitted or top-dose-only effect, or another doubt; inactive = no such curve, though single readings can be large; an effect the other way counts as inactive or inconclusive. Unless noted, % is set by controls: 0 for no effect and ±100 for the full control effect.

SMILES	PI4K2A inh	KB-3-1 tox	A549 viability	Nrf2 block	KB-V1 MDR tox	Giardia killer
CC(=O)Nc1ccc(N=C(C2=C(O)c3ccccc3C2=O)c2ccccc2)cc1	-13	i	21µM*	21µM*	i	8
COC(=O)c1ccc(C)c(NS(=O)(=O)c2ccc3c(c2)OCCO3)c1	-1	2.3µM*	?	-15%	1.2µM*	-1
COc1ccc(N2CCN(C(=O)Cc3ncc(C(F)(F)F)cc3Cl)CC2)cc1	0	i	-4%	-24%	21µM*	-11
COc1cc(OC)c2c(-c3cccc(-c4ccc(C(C)=O)cc4)c3)cc(=O)oc2c1	-3	i	-8%	-7%	i	2
COc1cccc(CN(C)C(=O)c2cc(S(=O)(=O)N3CCN(c4ccccc4)CC3)ccc2Cl)c1	-4	?	-14%	21µM*	?	11
Cc1[nH]n(-c2ccccc2)c(=O)c1/C=N/NC(=O)c1ccc(O)cc1O	-5	?	-1%	-19%	?	19
COC(=O)c1ccc2c(=O)n(CCN3CCOCC3)c(SCC(=O)NCc3ccccc3)nc2c1	3	i	-1%	4%	i	-26
CC(/C=C/c1ccc(N(C)C)cc1)=N\N=C1\NC(=O)CC(C(=O)Nc2ccccc2)S1 (stereo not given)	4	i	-28%	-22%	i	-7
O=C(Cc1cccs1)NCCS(=O)(=O)N1CCN(c2ccccc2)CC1	0	i	·	·	i	·
CCn1c(COc2ccc(Cl)cc2)nnc1SC1CCc2ccccc2C1=O (stereo not given)	-3	i	0%	26µM*	?	16
Cc1ccccc1-c1nc(CN2CCC(C(=O)NCc3ccccc3Cl)CC2)c(C)o1	-6	i	-10%	10%	i	·
CCOC(=O)/C(=N/Nc1ccc(C)cc1)S(=O)(=O)c1ccc(Cl)cc1	8	i	-19%	?	16µM*	6
COc1ccc(NC(=O)CC(C)=O)c(OC)c1	5	i	-1%	-13%	i	16
COc1ccc(C(=O)CSc2nnc(-c3cc4ccccc4cc3O)n2Cc2ccco2)cc1	2	?	-5%	-7%	7.3µM*!	-13
CCCC/C=C/[C@H](c1ccccc1)[C@H](CO)Cc1ccccc1	·	·	-11%	15%	·	-3
O=C(/C=C/c1ccccc1)Nc1ccc(Cl)cn1	-1	18µM*	-7%	?	?	3
Cc1ccccc1CN(c1ccc(C(=O)Nc2ccccc2C(=O)NCc2ccco2)cc1)S(C)(=O)=O	-5	i	-6%	-31%	8.2µM*	-2
Cc1ccc(S(=O)(=O)N2CCN(CC(=O)Nc3ccc([N+](=O)[O-])cc3)CC2)cc1C	2	i	-6%	-19%	18µM*	-19
COc1ccccc1Nc1c2ccccc2nc2ccccc12	5	?	?	15µM*	15µM*	8
Cc1n[nH]c(C)c1CCCOc1ccccc1	4	i	-7%	?	i	-1
Cc1ccc(NC(=O)C2=CC(c3cccs3)=NS(=O)(=O)N2C)cc1	-2	i	?	?	i	-3
COc1ccc(CCNC(=S)Nc2ccc(C(C)C)cc2)cc1	8	?	8%	-6%	23µM*	-1
Cc1cccc(Nc2ccccc2C(=O)OCC(=O)NCc2ccco2)c1C	-1	?	-8%	-7%	13µM*	-3
COc1ccccc1/C=C1\CCCC2=C1Nc1nnnn1C2c1ccccc1OC (stereo not given)	-3	?	-6%	?	8.2µM*	11
CC1CN(c2nc3c(c(=O)[nH]c(=O)n3C)n2Cc2ccccc2F)CC(C)O1 (stereo not given)	3	i	-4%	0%	18µM*	-3
SMILES	PI4K2A inh	KB-3-1 tox	A549 viability	Nrf2 block	KB-V1 MDR tox	Giardia killer
Cc1ccc(NC(=O)c2cc(S(=O)(=O)N3CCCCC3)cs2)cc1	-1	?	-7%	8.2µM*	15µM*	6
O/N=C/c1ccc(OCc2ccccc2)c(Br)c1	3	?	12%	?	12µM*	?
Clc1ccc(CN2CCN(N=Cc3ccncc3)CC2)cc1	3	·	·	·	·	·
CC(OCC(O)CN(C)CCOc1ccccc1)c1ccc(Cl)cc1 (stereo not given)	0	i	?	?	16µM*	-16
COC(=O)c1ccc(NC(=O)c2cccc(OC)c2)cc1	-51*	?	0%	12%	i	-8
CNc1oc(-c2ccccc2Cl)nc1C#N	1	?	13%	·	21µM*	6
O=C1c2ccccc2C(=O)N1c1ccccc1O	·	·	2%	-9%	·	·
COC(=O)Cc1cc(=O)[nH]c(Nc2nc3ccccc3o2)n1	1	i	-2%	27%	i	-7
COC(=O)c1sccc1NS(=O)(=O)c1ccc(OC)cc1	0	i	-6%	-23%	18µM*	-6
CCOC(=O)N1CCN(C(=O)CN(c2ccccc2)S(C)(=O)=O)CC1	-2	i	0%	-2%	i	11
Cc1ccc(-n2c(SCC(=O)Nc3ccccc3-c3ccccc3)nnc2-c2ccccc2)cc1	1	·	·	·	·	·
O=C(O)Cn1cnnn1	1	·	·	·	·	·
O=C(Nc1c(-c2ccccc2)[nH][nH]c1=O)c1ccc2c(c1)OCO2	?	i	·	·	i	·
O=C(Nc1ccc(Cl)c(Cl)c1)c1cccc(S(=O)(=O)NCc2cccnc2)c1	0	i	-23%	15µM*	i	-7
Cc1cc(C)cc(NC(=O)/C=C/c2ccc([N+](=O)[O-])s2)c1	8	6.5µM*	-6%	16%	?	?
